Columns and labels:
[1] = test system: Vero E6 infected with SARS-CoV-2; assay: morphology score (similarity to uninfected cells); higher = more like uninfected cells; conditions: 24 h
[2] = test system: Vero E6 infected with SARS-CoV-2; assay: SARS-CoV-2 infection rate relative to infected DMSO; higher = more infection, active = 60 or less; conditions: 24 h

SMILES	morphology score [1]	SARS-CoV-2 infection rate [2]
C=C(C)[C@@H]1[C@H]2OC(=O)[C@@H]1[C@]1(O)C[C@H]3O[C@]34C(=O)O[C@H]2[C@]14C [picrotoxinin] (10 µM)	0.0677	116% (inactive)
NS(=O)(=O)c1ccc2c(c1)C1C=CCC1C(c1ccc(Br)cc1)N2 (centres undefined) (10 µM)	-0.0557	95% (inactive)
C[C@@H](O[C@H]1OCCN(Cc2nn[nH]c2CN(C)C)[C@H]1c1ccc(F)cc1)c1cc(C(F)(F)F)cc(C(F)(F)F)c1 (10 µM)	0.43	58% (active)
CC1=C(/C=C/C(C)=C/C=C/C(C)=C/C=O)C(C)(C)CCC1 [retinaldehyde] (10 µM)	-0.111	114% (inactive)
O=S(=O)(N[C@H](CO)C(C(F)(F)F)C(F)(F)F)c1ccc(Cl)s1 [begacestat] (10 µM)	0.00774	98% (inactive)
O=C(O)c1cc(=O)c2ccccc2[nH]1 [kynurenic-acid] (10 µM)	0.122	97% (inactive)
COc1cc(OC)c(NC(=O)Nc2cc(C)on2)cc1Cl (10 µM)	0.268	87% (inactive)
Cc1c(NC(=O)OC[C@@H]2COCCN2)cn2ncnc(Nc3ccc4c(cnn4Cc4cccc(F)c4)c3)c12 (0.833333 µM)	-0.105	102% (inactive)
CC(CCc1ccc(O)cc1)NCCc1ccc(O)c(O)c1 (centres undefined) [dobutamine] (10 µM)	-0.179	113% (inactive)
O=P(O)(O)C(Cl)(Cl)P(=O)(O)O [clodronic-acid] (10 µM)	-0.00847	92% (inactive)
C=CC(=O)Nc1cc(Nc2nccc(-c3c[nH]c4ccccc34)n2)c(OC)cc1N(C)CCN(C)C (0.833333 µM)	-0.245	112% (inactive)
CCCCS(=O)(=O)N[C@@H](Cc1ccc(OCCCCC2CCNCC2)cc1)C(=O)O [tirofiban] (10 µM)	0.0487	110% (inactive)
CC(C(=O)O)c1cccc(C(=O)c2ccccc2)c1 (centres undefined) [ketoprofen] (10 µM)	0.173	102% (inactive)
CC(C)N(C[C@H]1O[C@@H](n2cnc3c(N)ncnc32)[C@H](O)[C@@H]1O)[C@H]1C[C@@H](CCc2nc3cc(C(C)(C)C)ccc3[nH]2)C1 (10 µM)	0.122	110% (inactive)
CCN1C[C@]2(OC(=O)c3ccccc3NC(C)=O)CC[C@H](OC)[C@@]34[C@@H]2C[C@@H]([C@@H]13)[C@@]1(O)C[C@H](OC)[C@H]2C[C@@H]4[C@]1(O)[C@H]2OC [lappaconite] (10 µM)	0.0794	118% (inactive)
NCC(CS(=O)(=O)O)c1ccc(Cl)cc1 (centres undefined) [saclofen] (10 µM)	0.194	94.5% (inactive)
CN(C)CCN(Cc1cccs1)c1ccccn1 [methapyrilene] (10 µM)	-0.165	113% (inactive)
O=[N+]([O-])c1cnc(Sc2nnc(O)n2-c2ccc3c(c2)OCCO3)s1 (0.833333 µM)	0.392	76.5% (inactive)
CC(=O)OCC(=O)[C@@]1(O)CC[C@H]2[C@@H]3CCC4=CC(=O)CC[C@]4(C)[C@H]3C(=O)C[C@@]21C [cortisone-acetate] (10 µM)	-0.0698	87.5% (inactive)
CCC1(c2ccccc2)C(=O)NCNC1=O [primidone] (10 µM)	0.097	102% (inactive)
CCC1(c2c[nH]cn2)Cc2ccccc2C1 [atipamezole] (10 µM)	-0.114	112% (inactive)

SMILES	morphology score [1]	SARS-CoV-2 infection rate [2]
CCCc1c(OCCCCc2nnn[nH]2)ccc(C(C)=O)c1O [tomelukast] (10 µM)	-0.0661	110% (inactive)
O=C(O)C1=C[C@@H](O)[C@@H](O)[C@H](O)C1 [shikimic-acid] (10 µM)	0.0235	108% (inactive)
CC1(C)CC(=O)C(C2C3=C(CC(C)(C)CC3=O)Oc3ccccc32)C(=O)C1 (centres undefined) (10 µM)	0.28	98% (inactive)
O=C(O)COc1ccc(/C=C2\SC(=O)NC2=O)cc1 (10 µM)	0.0392	97% (inactive)
C[C@@H]1CC[C@@]2(NC1)O[C@H]1C[C@H]3[C@@H]4CC=C5C[C@@H](O[C@@H]6O[C@H](CO)[C@@H](O[C@@H]7O[C@@H](C)[C@H](O)[C@@H](O)[C@H]7O)[C@H](O)[C@H]6O[C@@H]6O[C@@H](C)[C@H](O)[C@@H](O)[C@H]6O)CC[C@]5(C)[C@H]4CC[C@]3(C)[C@H]1[C@@H]2C [solamargine] (0.833333 µM)	0.117	102% (inactive)
C[C@H](NC(=O)Cc1cc(F)cc(F)c1)C(=O)N[C@@H]1C(=O)N(C)c2ccccc2-c2ccccc21 (10 µM)	0.18	119% (inactive)
NC(N)=Nc1nc(CSCC/C(N)=N/S(N)(=O)=O)cs1 [famotidine] (10 µM)	-0.0119	106% (inactive)
COc1cc2c(cc1F)C(c1ccccc1Cl)=Nc1c(n[nH]c1C)N2 (10 µM)	-0.191	104% (inactive)
Cc1ccc2c(-c3ccccc3)nc(=O)n(C(C)C)c2c1 [proquazone] (10 µM)	0.0698	103% (inactive)
NC(=O)N/N=C/c1ccc([N+](=O)[O-])o1 [nitrofurazone] (10 µM)	0.187	105% (inactive)
NNC(=O)c1ccncc1 [isoniazid] (10 µM)	-0.115	111% (inactive)
Cn1ccc2cc(NC(=O)Nc3cccnc3)ccc21 (10 µM)	-0.0432	117% (inactive)
CS(=O)(=O)c1ccc(-c2nnc(/C=C/c3nnc(-c4ccc(C#N)cc4)o3)n2-c2ccccc2Cl)nc1 (10 µM)	0.0833	99% (inactive)
COc1ccc(-c2c(C)c(C(=O)NN3CCCCC3)nn2-c2ccc(Cl)cc2Cl)cc1 (10 µM)	0.154	86% (inactive)
O=C(/C=C/c1ccc(CN(CCO)CCc2c[nH]c3ccccc23)cc1)NO [dacinostat] (0.833333 µM)	0.00104	104% (inactive)
O=c1[nH]c(=O)n([C@H]2C[C@H](O)[C@@H](CO)O2)cc1I [idoxuridine] (10 µM)	0.0252	108% (inactive)
CCCCCCCCCCCCCCCC[n+]1ccn(Cc2ccccc2)c1C (0.833333 µM)	0.0516	104% (inactive)
CC(C)(C)c1ccc(C(=O)CCCN2CCC(OC(c3ccccc3)c3ccccc3)CC2)cc1 [ebastine] (10 µM)	0.606	50% (active)
CC1(C)O[C@@H]2C[C@H]3[C@@H]4CCC5=CC(=O)CC[C@]5(C)[C@@]4(F)[C@@H](O)C[C@]3(C)[C@]2(C(=O)CCl)O1 [halcinonide] (10 µM)	0.157	106% (inactive)
Cc1ccccc1C(C(=O)NC1CCCCC1)N(C(=O)Cn1ccnc1C)c1cccc(F)c1 (centres undefined) (10 µM)	0.177	108% (inactive)
CCOC(=O)[C@H](CCc1ccccc1)N[C@@H](C)C(=O)N1CCC[C@H]1C(=O)O [enalapril] (10 µM)	0.198	96.5% (inactive)

SMILES	morphology score [1]	SARS-CoV-2 infection rate [2]
O=c1[nH]cc(F)c(=O)[nH]1 [5-fluorouracil] (0.833333 µM)	0.0377	102% (inactive)
COc1ccc(O)cc1 [mequinol] (10 µM)	-0.0349	105% (inactive)
CN1CCN(C2=Cc3ccccc3Oc3ccc(Cl)cc32)CC1 (10 µM)	0.217	106% (inactive)
Nc1cccc2c(=O)[nH][nH]c(=O)c12 [monosodium-alpha-luminol] (10 µM)	0.000532	104% (inactive)
NC(=O)N1c2ccccc2CC(=O)c2ccccc21 [oxcarbazepine] (10 µM)	0.0932	108% (inactive)
O=C(OCCO)c1ccccc1O [2-hydroxyethyl-salicylate] (10 µM)	-0.198	108% (inactive)
COc1ccc(-c2sc(NC(=O)C(C)(C)C)nc2C)cc1S(=O)(=O)Nc1ccc(O)cc1 [PI4KIII-beta-inhibitor-1] (10 µM)	0.325	66% (inactive)
O=C1OC(CN2CCOCC2)CN1/N=C/c1ccc([N+](=O)[O-])o1 (centres undefined) [furaltadone] (10 µM)	0.0402	97% (inactive)
Cc1ccsc1/C=C/C1=NCCCN1C [morantel] (10 µM)	-0.00401	99.5% (inactive)
Nc1n[nH]c2nc3ccccc3nc12 [CDK1-5-inhibitor] (10 µM)	-0.113	112% (inactive)
Cc1nnc(C[C@@H]2C=C(c3ccc(Cl)cc3)c3ccccc3-n3c(C)nnc32)o1 (0.833333 µM)	-0.106	108% (inactive)
CC1(C)CC(=O)c2c(C(F)(F)F)nn(-c3ccc(C(N)=O)c(N[C@H]4CC[C@H](OC(=O)CN)CC4)c3)c2C1 (10 µM)	0.127	108% (inactive)
COc1ccc(COc2ccc(Cc3cnc(N)nc3N)cc2OC)cc1 (10 µM)	-0.072	112% (inactive)
CC(C)(C)c1ccc(S(=O)(=O)/C=C/C#N)cc1 (0.833333 µM)	0.173	89.5% (inactive)
CC(C)c1ccc(NC(=O)Cn2cnc3c2c(=O)n(C)c(=O)n3C)cc1 (10 µM)	0.0452	109% (inactive)
N[C@@H](Cn1oc(=O)[nH]c1=O)C(=O)O [L-quisqualic-acid] (10 µM)	0.0395	106% (inactive)
Clc1ccc(C(Cn2ccnc2)OCc2ccc(Sc3ccccc3)cc2)c(Cl)c1 (centres undefined) [fenticonazole] (10 µM)	-0.0119	114% (inactive)
COc1cc(C(C)=O)ccc1OCCCN1CCC(c2noc3cc(F)ccc23)CC1 [iloperidone] (10 µM)	-0.112	111% (inactive)
C[C@@H]1NC(C)(C)CO[C@@]1(O)c1cccc(Cl)c1 [radafaxine] (10 µM)	-0.0433	110% (inactive)
COC(=O)c1ccc2c(c1)nc(NC(=O)c1ccccc1)n2CCCc1ccccc1 (10 µM)	0.0334	94.5% (inactive)

Source: the supplement of paper PMC13380429
